# High-throughput results as filed in PubChem.
# Cruzain noTriton = blocks cruzain activity in detergent-free assay; P25779; purified cruzain, Z-FR-AMC fluorescence, no detergent; Potency, µM, for inactives: max response, negative = inhibition, actives largely listed as inhibitors; 200,000 compounds, 2.3% hits;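 also: plate controls were enzyme without inhibitor for no effect and buffer without enzyme for full effect; nearly all actives have a fitted effect of over 40% in size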
# Target sequence (P25779 123-467 limits assumed): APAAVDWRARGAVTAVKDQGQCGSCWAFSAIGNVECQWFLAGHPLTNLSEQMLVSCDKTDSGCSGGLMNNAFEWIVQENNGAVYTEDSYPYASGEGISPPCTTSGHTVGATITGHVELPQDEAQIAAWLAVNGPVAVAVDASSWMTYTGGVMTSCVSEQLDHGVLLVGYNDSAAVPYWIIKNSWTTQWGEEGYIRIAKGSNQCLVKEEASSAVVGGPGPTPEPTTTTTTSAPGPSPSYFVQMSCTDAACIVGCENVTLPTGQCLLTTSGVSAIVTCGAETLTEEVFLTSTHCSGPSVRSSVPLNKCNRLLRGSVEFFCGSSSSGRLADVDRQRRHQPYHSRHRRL
#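 Detergent-free condition (0.00005% Triton X-100) in acetate buffer pH 5.5 with DTT. 1.5 nM enzyme and compound were pre-mixed 15 min, then 2 uM Z-FR-AMC substrate added; reaction progress from fluorescence change between first and third reads (60 s).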
# Cruzain inh Det = inhibitors of Trypanosoma cruzi cruzain with detergent. purified cruzain, Z-FR-AMC fluorescence, 0.01% Triton. Potency, µM, for inactives: max response, negative = inhibition, most hits filed as inhibitors. 200,000 compounds, 0.43% hits;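 also: plate controls were neutral wells for no effect and buffer without enzyme for full effect; nearly all actives have a fitted effect of over 40% in size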
#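 Detergent-containing arm of a paired screen for aggregation-based inhibition: 0.01% Triton X-100 present. Cruzain at 1.5 nM cleaved 2 uM Z-FR-AMC at pH 5.5 with 5 mM DTT; AMC fluorescence gain over 60 s measured activity.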
# * = called active by the depositor; u = inconclusive. Most compounds without a hit are left out; they make up all but 2.6% or so of the library. Calls follow the shape of the dose curve; as a rule, active = well fitted curve in the direction sought with a large enough effect; inconclusive = small, poorly fitted or top-dose-only effect, or another doubt; inactive = no such curve, though single readings can be large; an effect the other way counts as inactive or inconclusive. Potency is read from the fitted curve at half-maximal effect.
SMILES,Cruzain noTriton,Cruzain inh Det
Cc1ccc(-n2c(=O)c3cccnc3n2CC(=O)Nc2ccc(Br)cc2)cc1C,u,-6%
COC(=O)N/N=C/c1cc(Cl)cc(Cl)c1OCc1ccccc1,-10%,-7%
O=C(Nc1cccc(F)c1)N1CC[C@@]2(CCCN(S(=O)(=O)c3ccccc3)C2)C1,2%,-3%
COc1cccc([C@@H]2Oc3ccc(Br)cc3C(=O)[C@H]2OC(=O)N[C@H]2CCCc3ccccc32)c1,u,2%
COc1nc(N(c2ccccc2)c2ccccc2)nc(-n2ccnc2)n1,-9%,0%
CN(C)c1ccc(N=Cc2nc(-c3ccccc3)oc2OC(=O)c2cccc(Br)c2)cc1,25µM*,-21%
Cc1cccc(NC(=O)CN2C(=O)N/C(=C/c3cc(C)n(C(C)C)c3C)C2=O)c1,-20%,-4%
CC(=O)OCC(=O)[C@]12OC(C)(C)O[C@@H]1C[C@H]1[C@H]3CC=C4C[C@@H](O)CC[C@]4(C)[C@H]3CC[C@]12C,-3%,1%
COC(=O)C1=C(C)Nc2sc(C(N)=O)c(N)c2C1c1ccncc1 (stereo not given),-12%,-4%
Cc1cc(C(=O)NCC(=O)OCC(=O)N2CCCCCC2)ccc1[N+](=O)[O-],16µM*,14µM*
CCN(CC)c1ccc(-c2nc(-c3ccco3)no2)cc1[N+](=O)[O-],16µM*,-4%
Cc1ccc(C)c(NC(=O)Cn2c(=O)n(Cc3ccc4c(c3)OCO4)c(=O)c3ccc(C(=O)NC4CCCCC4)cc32)c1,-11%,0%
CN1c2ccccc2C(C)(C)C12C=Cc1cc(O)ccc1O2 (stereo not given),0%,-12%
Nc1nc2c(ncn2[C@@H]2O[C@H](CO)[C@@H](O)[C@@H]2O)c(=[SH+])[nH]1.O=[N+]([O-])c1ccc(O)[c]([Hg])c1,-2%,0%
COc1ccc(-c2nc3ccc(NS(=O)(=O)c4ccc(C)cc4)cc3o2)cc1,-10%,-6%
O=C(O)c1cc(N/N=C/c2ccc3c(c2)OCCO3)ccc1Cl,-1%,-8%
C=CCOC(=O)N[C@H](c1ccccc1)C(C(C)=O)C(C)=O,-5%,1%
CCOc1ccc(-c2cc(C(=O)Nc3ccc4c(c3)OCCO4)c3ccccc3n2)cc1,u,-5%
COc1cc([C@@H]2Oc3cc([C@H]4Oc5cc(O)cc(O)c5C(=O)[C@H]4O)ccc3O[C@H]2CO)ccc1O,0%,-18%
CCOc1cc(/C=N/NC(=O)CNc2ccc(C)cc2)ccc1OC(=O)c1ccccc1,10µM*,-3%
O=C=Nc1ccc(Cc2ccc(N=C=O)cc2)cc1 (tested in a mixture with another compound),3%,0%
Cc1cccc(OCC(=O)Nc2cccc(OCc3cc(=O)n4cccc(C)c4n3)c2)c1,-4%,0%
O=C(CNc1cccc2ccccc12)N/N=C/c1cccc(Oc2ccccc2)c1,20µM*,0%
CCn1c(SCc2ccc(C#N)cc2)nnc1-c1ccc(S(=O)(=O)N2CCCCC2)cc1,12%,2%
Cc1ccc(C(=O)N2CCc3cc(CNC(=O)CSc4ccccc4)ccc32)cc1,-13%,-3%
SMILES,Cruzain noTriton,Cruzain inh Det
CN(C)c1ccc(/C=C/C(=O)c2cccc(Br)c2)cc1,-4%,-2%
O=c1[nH]c2cc(Cl)ccc2c(O)c1-c1cccc(Oc2ccccc2)c1,3.2µM*,5%
Cc1noc(C)c1C(=O)N1CCC2(CC1)CN(c1ccccc1)C2,10%,1%
COc1cc(/C=N/NC(N)=O)ccc1OCC(=O)Nc1ccc(C)c(C)c1,-22%,-5%
O=C(N/N=C\c1ccc(-c2ccccc2[N+](=O)[O-])o1)C1COc2ccccc2O1 (stereo not given),u,-11%
COc1cccc(-n2c(/C=C/c3ccccc3O)nc3ccccc3c2=O)c1,20µM*,-8%
O=C=Nc1ccc(Cc2ccc(N=C=O)cc2)cc1,16µM*,-19%
COCCNC(=O)CSc1nc(-c2ccc(C)cc2)[nH]c1-c1ccc(OC)cc1,5%,0%
Cc1ccc2nc(SCC(=O)Nc3ccc(C)c([N+](=O)[O-])c3)[nH]c2c1,-1%,-26%
O=C(CSc1nc(-c2cccs2)cc(C(F)(F)F)n1)NCc1ccco1,0%,-4%
Cc1cccc(-c2cc(C(=O)Nc3ccc4c(c3)OCCO4)c3ccccc3n2)c1,32µM*,2%
CC1CCN(c2[nH]c(=S)c(C#N)c3c2CCCC3)CC1,-21%,3%
O=C(CCc1ccccc1)c1ccc2c(c1)OCCCO2,u,-2%
CCCc1cc(OC)c2c(c1)OCO2,-5%,-1%
c1ccc(C2c3c(ccc4ccccc34)Oc3ncn4nc(-c5ccco5)nc4c32)cc1 (stereo not given),3.2µM*,-6%
C#CCn1cc(/C=N/Nc2nc3ccccc3[nH]2)c2ccccc21,32µM*,-22%
CCC(=O)N1c2ccccc2CC1C(=O)NCc1cccc(OC)c1OC (stereo not given),13%,1%
COc1ccc(C)cc1NC(=O)C1CCN(S(=O)(=O)c2ccc3[nH]c4c(c3c2)CCCCC4)CC1,16µM*,-1%
Cc1ccc(-c2nc(NC(=O)CSc3cc(C)c4ccccc4n3)ns2)cc1,u,-2%
O=C(COC(=O)/C=C/c1cccc(C(F)(F)F)c1)NC(c1ccccc1)c1ccccc1,16µM*,0%
CCOc1ccc(OCc2ccc(C(=O)O)o2)cc1,-3%,0%
C#CCOCCOCCOCCNc1nc(N2CCN(C(=O)[C@H](C)n3cc(CCCN=C(N)N)nn3)CC2)nc(N2CCN(C(=O)[C@H](CCCCN)n3cc(CCCC)nn3)CC2)n1,0%,-15%
O=c1oc(-c2ccccc2)nc2c1C1(CCCCC1)Cc1ccccc1-2,25µM*,-1%
Cc1sc2ncn(CC(=O)N3CCN(c4ccc(F)cc4)CC3)c(=O)c2c1S(=O)(=O)N1CCCCC1,12%,-3%
O=C(Nc1ccccc1C(F)(F)F)Nc1cccc2ccccc12,25µM*,8%
SMILES,Cruzain noTriton,Cruzain inh Det
Cc1ccc(NC(=O)N(Cc2cccs2)Cc2cc3cc4c(cc3[nH]c2=O)OCO4)cc1,u,0%
Cc1ccc(NC(=O)c2ccc(OC(=O)COc3cccc(Cl)c3)cc2)cc1,13µM*,-2%
CN(Cc1ccccc1)S(=O)(=O)c1ccc(NC(=S)NC(=O)C2CCCC2)cc1,2.5µM*,-3%
COc1ccc(N2CC(NC(=O)C3CC3)CC2=O)cc1OC (stereo not given),9%,1%
COc1ccc(-c2nc3c(c(=O)[nH]c(=O)n3Cc3ccccc3)n2C)cc1,-9%,1%
Cc1cc(/C=C2/C(=O)NN(c3ccccc3)C2=O)c(C)n1-c1cccc(O)c1,25µM*,-14%
CC[C@H](C)[C@@H](NC(=O)O[C@@H]1Cc2cc(OC)ccc2O[C@H]1c1cccc(OC)c1)C(=O)OC,4%,-4%
Nc1ccc(C(=O)Nc2nc3ccccc3s2)cc1,5%,-9%
CC(=O)N=c1sc2ccccc2n1C,-4%,0%
